Only a selection was taken, and hits are over-represented in it overall.
ClpP mod = qHTS Assay for Activators of ClpP; ATP-dependent Clp protease proteolytic subunit (Bacillus subtilis (strain 168)), P80244; purified B. subtilis ClpP, FRET peptide cleavage, 20 min; Potency, µM (doses to about 57.5 µM), inactives show at the top dose activity change, negative = active; 340,000 tested, 1.9% active; AID 651965, 2013; active means well fitted falling curve with a large enough effect; inconclusive means small, poorly fitted or top-dose-only effect; inactive means no such curve, though single readings can be large or run the other way; further: the source files actives as falling curves though it sought activators and does not explain the sign; nearly all actives have a fitted effect of over 65% in size
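Purified B. subtilis ClpP, 10 microg/mL final in Tris/HCl pH8 with KCl, BSA, glycerol and Tween-20, cleaved an Abz/nitrotyrosine-quenched decapeptide. Fluorescence (ex 320, em 430) was read at 0 and 20 min at room temperature. Delta was normalized to 5.8 microM ADEP and DMSO/no-enzyme controls.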
GALK inh = qHTS Assay for Inhibitors of Human Galactokinase (GALK); 270,000 tested, 0.007% active; Purified GALK, Kinase-Glo residual ATP luminescence; Potency, µM (top dose mostly 57.5 µM), for the others: top-dose activity change, negative = inhibition, hits mostly inhibitors; P51570; AID 1868, 2009; further: on the % scale 0 is the no-effect control and ±100 the full control effect
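GALK at 5 nM final was combined with compound, 35 uM ATP and 100 uM galactose in HEPES pH8.0 with MgCl2 and DTT. The reaction ran one hour at room temperature before luminescent ATP detection.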
USP2a inh = qHTS Assay for Inhibitors of Ubiquitin-specific Protease USP2a Using CHOP2 as the Reporter; Potency, µM (highest dose often 38.3 µM), inactives show at the top dose activity change, negative = inhibition, actives largely listed as inhibitors; USP2 core, Ub-CHOP2 coupled fluorogenic reporter, 485/531; 330,000 tested, 0.01% active; Ubiquitin carboxyl-terminal hydrolase 2 (Homo sapiens), O75604;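 further: plate controls were DMSO wells for no effect and full inhibition by NEM control for full effect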
Target sequence (O75604 whole entry, looked up): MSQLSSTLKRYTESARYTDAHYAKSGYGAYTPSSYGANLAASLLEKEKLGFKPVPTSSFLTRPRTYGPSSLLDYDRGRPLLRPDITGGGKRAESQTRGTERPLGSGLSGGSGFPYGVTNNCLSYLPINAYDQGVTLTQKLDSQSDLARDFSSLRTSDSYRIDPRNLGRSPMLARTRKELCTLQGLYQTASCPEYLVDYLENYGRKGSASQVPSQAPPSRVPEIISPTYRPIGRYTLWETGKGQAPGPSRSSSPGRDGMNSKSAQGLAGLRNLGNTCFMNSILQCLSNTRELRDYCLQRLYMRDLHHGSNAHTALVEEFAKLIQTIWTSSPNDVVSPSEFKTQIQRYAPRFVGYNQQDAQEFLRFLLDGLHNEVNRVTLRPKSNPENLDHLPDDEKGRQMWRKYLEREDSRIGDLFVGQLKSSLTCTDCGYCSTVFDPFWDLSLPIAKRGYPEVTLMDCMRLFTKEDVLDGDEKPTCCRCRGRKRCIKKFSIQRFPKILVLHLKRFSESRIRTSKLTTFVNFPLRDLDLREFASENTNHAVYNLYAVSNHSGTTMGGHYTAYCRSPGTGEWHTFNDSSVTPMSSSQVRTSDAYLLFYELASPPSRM
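Cell-free coupled assay: 10nM USP2 core preincubated 30min RT with compound in Tris-HCl pH 8.0/CaCl2/CHAPS buffer, then 25nM Ub-CHOP2 and 25nM reporter substrate; fluorescence (Ex 485/Em 531) read after 60min RT, normalized to NEM inhibition, concentration-response curves fitted.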
Eya2 inh = qHTS Assay for Inhibitors of the Phosphatase Activity of Eya2. Protein phosphatase EYA2 (Homo sapiens), O00167. recombinant Eya2, OMFP fluorescence dephosphorylation (OMFP is methylfluorescein phosphate). Potency, µM (series often up to 76.9 µM), for inactives: at the top dose activity, negative = inhibition, hits mostly inhibitors. 330,000 tested, 0.006% active. AID 488837, 2010; further: on the % scale 0 is the no-effect control and ±100 the full control effect
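Eya2 (0.2 uM) preincubated 10 min at ambient with compound, then OMFP substrate added at 50 uM; 10 min reaction in 50 mM HEPES pH 7.5, 50 mM NaCl, 5 uM MgCl2, 0.05% BSA, 1 mM DTT. Fluorescence read at Ex 485/Em 525 nm.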
An asterisk follows results filed as active. Unless noted, the call rests on the fitted dose curve; in most records, active means well fitted inhibition curve with a large enough effect; inconclusive means small, poorly fitted or top-dose-only effect, or effect the other way; inactive means flat fitted curve, though single readings scatter. Potency means the concentration at half of the fitted maximal effect.

Screening C#Cc1ccc([C@H]2C=C(C(=O)OCC=C)O[C@@H](OCCCCO)C2)cc1 returned ClpP mod 1%.
For COc1ccc(-c2ccc(C(=O)Nc3ccc4c(c3)OCO4)c3occc23)c(C)c1 the results were ClpP mod 32µM*.
CCN1CCN(c2ccc(S(=O)(=O)N3CCOCC3)cc2NC(=O)c2ccc(OCC(C)C)cc2)CC1 was read as ClpP mod 2%.
For CCn1c(C)c(/C=N/Nc2nc3ccccc3s2)c2ccccc21 the results were ClpP mod -17%, GALK inh -3%, USP2a inh 3% and Eya2 inh 5%.
For CCN(C(=O)CSc1nc2nc(C)cc(C)n2n1)C1CCS(=O)(=O)C1 (stereo not given) the results were ClpP mod 16µM*, GALK inh 10%, USP2a inh -1% and Eya2 inh -5%.
Screening CC[N+](C)(C)CCN(Cc1ccc(Cl)cc1)c1ccccn1 returned ClpP mod 28µM*, GALK inh 1%, USP2a inh -5% and Eya2 inh -17%.
`Cc1ccccc1OCC(=O)N1CCC2(CC1)CC(=O)c1ccccc1O2` gave ClpP mod 28µM*, USP2a inh 0% and Eya2 inh -12%.
Screening COc1ccc(S(=O)(=O)n2ccnc2)c2cccnc12 returned ClpP mod 13µM*, GALK inh -1%, USP2a inh -2% and Eya2 inh -5%.
For O=C(/C=C/c1ccc(F)cc1)NCc1ccco1 the results were ClpP mod 1%, GALK inh 2%, USP2a inh 0% and Eya2 inh -10%.
O=C(COC(=O)c1ccc2[nH]c3c(c2c1)CCCC3)Nc1ccccc1Cl was read as ClpP mod 3%, GALK inh 2%, USP2a inh 0% and Eya2 inh -6%.
Screening COc1ccc2oc(C(=O)OCC(=O)NC3CCCCC3)c(C)c2c1 returned ClpP mod 16µM*, USP2a inh -3% and Eya2 inh -6%.
Cc1ccc(N(CC(=O)NC2CCCC2)C(=O)CCC(=O)Nc2ccccn2)cc1 was read as GALK inh 1%, USP2a inh 0% and Eya2 inh -1%.
CCC1(CC)NC(=O)N(CC(=O)OCc2nc3cc(C(=O)OC)ccc3c(=O)[nH]2)C1=O was read as ClpP mod 28µM*, USP2a inh -6% and Eya2 inh -19%.
COc1ccccc1CC(=O)Nc1ccc2nc(N3CCC(C)CC3)cc(C)c2c1 was read as ClpP mod 4%.
Screening c1ccc(-c2sc3ccccc3c2-c2ccc(OCCN3CCCC3)cc2)cc1 returned ClpP mod inconclusive, USP2a inh 3% and Eya2 inh 2%.
For CC(=O)NC1=C(C#N)CCC1 the results were ClpP mod -1%.
Screening O=C(NCCCO)c1cc2c(cn1)[nH]c1ccccc12 returned ClpP mod 4%, USP2a inh -2% and Eya2 inh -1%.
Screening CCCCn1c(=O)n(C)c(=O)c2c(C(F)(F)F)cc(-c3ccncc3)nc21 returned ClpP mod inconclusive, GALK inh 0%, USP2a inh 1% and Eya2 inh 3%.
`Cc1cccc(-n2c(=O)[nH]c3c(C(N)=O)nc(C(C)C)nc32)c1` gave ClpP mod 22µM*, GALK inh -5%, USP2a inh 4% and Eya2 inh 6%.
CCOc1ccc(CN(CC)C(=O)Cc2c[nH]c3ccccc23)cc1OC was read as GALK inh 0%, USP2a inh 1% and Eya2 inh 9%.

From PubChem BioAssay
